Where “and” joins values, the source holds several entries; their conditions need not be identical. Equal entries are not always repeated. The campaign covered roughly 5,500 compounds. About 2,000 (36%) were called active. Roughly 18% stayed inconclusive and do not appear here. No stated cut-off is given here; in the data, active means normalized growth mostly below about 0.91 (no sharp cut-off); inconclusive means no clear call, values can overlap the other calls; inactive means mostly above about 0.92. Some of the results follow.
Assay: chemical genetic growth profiling, strain panel (AID 1159580);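 further: tested at 20 µM; growth read once vehicle control cultures reached saturation at 30 °C; 1 = growth at the plate median or of vehicle wells; lower values mean less growth of the strain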
Settings: S. cerevisiae deletion strains, growth OD

Measured: normalized growth

Nc1ncnc2c1ncn2[C@@H]1O[C@H](CO)[C@@H](O)[C@@H]1O
inactive: locus YAL013W, strain DEP1, hits give low values 1.01 | locus YAL021C, strain ccr4, hits give low values 1 | locus YAL026C, strain drs2, hits give low values 1.01 | locus YAL030W, strain snc1, hits give low values 1.01 | locus YBL061C, strain skt5, hits give low values 1.01 | locus YBR009C, strain hhf1, hits give low values 1.01 | locus YBR021W, strain FUR4, hits give low values 1 | locus YBR023C, strain chs3, hits give low values 1.01 | locus YBR171W, strain sec66, hits give low values 1.02 | locus YBR229C, strain ROT2, hits give low values 1.01 | locus YBR231C, strain swc5, hits give low values 0.997 | locus YBR279W, strain paf1, hits give low values 1.01 | locus YCL011C, strain gbp2, hits give low values 1.01 | locus YCL016C, strain dcc1, hits give low values 1 | locus YCL029C, strain bik1, hits give low values 1.05 | locus YCL061C, strain MRC1, hits give low values 1.01 | locus YCL069W, strain vba3, hits give low values 1.02 | locus YCR088W, strain abp1, hits give low values 1.01 | locus YDL005C, strain med2, hits give low values 1.02 | locus YDL035C, strain GPR1, hits give low values 1.01 | locus YDL040C, strain nat1, hits give low values 1.01 | locus YDL074C, strain BRE1, hits give low values 1.01 | locus YDL101C, strain DUN1, hits give low values 1.01 | locus YDL134C, strain PPH21, hits give low values 1.01 | locus YDL185W, strain tfp1, hits give low values 1.02 | locus YDL192W, strain arf1, hits give low values 1.03 | locus YDR001C, strain nth1, hits give low values 1.01 | locus YDR069C, strain doa4, hits give low values 1.01 | locus YDR101C, strain arx1, hits give low values 1.03 | locus YDR137W, strain rgp1, hits give low values 1.03 | locus YDR150W, strain NUM1, hits give low values 1.01 | locus YDR159W, strain sac3, hits give low values 1.01 | locus YDR162C, strain NBP2, hits give low values 1.01 | locus YDR195W, strain ref2 1.02 | locus YDR297W, strain sur2, hits give low values 1.01 | locus YDR318W, strain mcm21, hits give low values 1.04 | locus YDR334W, strain swr1, hits give low values 1.01 | locus YDR335W, strain msn5, hits give low values 1 | locus YDR388W, hits give low values 1.02 | locus YDR392W, strain spt3, hits give low values 0.986 | locus YDR502C, strain sam2, hits give low values 1.03 | locus YEL003W, strain gim4, hits give low values 1.02 | locus YEL037C, strain rad23, hits give low values 1.01 | locus YEL061C, strain CIN8 (second series), hits give low values 1.02 | locus YEL061C, strain CIN8, hits give low values 1.01 | locus YER015W, strain faa2, hits give low values 1.01 | locus YER016W, strain bim1, hits give low values 1.01 | locus YER110C, hits give low values 1.04 | locus YER111C, strain swi4, hits give low values 1.01 | locus YER155C, strain BEM2 (second series), hits give low values 1.02 | locus YER155C, strain BEM2, hits give low values 1 | locus YER167W, strain BCK2, hits give low values 1.01 | locus YFR010W, strain ubp6, hits give low values 1.02 | locus YGL078C, strain dbp3, hits give low values 1.02 | locus YGL086W, strain mad1, hits give low values 1.01 | locus YGL167C, strain pmr1, hits give low values 1.02 | locus YGL173C, strain kem1, hits give low values 1.01 | locus YGL227W, strain vid30, hits give low values 1.01 | locus YGL240W, strain doc1, hits give low values 1.02 | locus YGL248W, strain PDE1, hits give low values 1.01 | locus YGL253W, strain hxk2, hits give low values 1.02 | locus YGR078C, strain PAC10, hits give low values 1.01 | locus YGR135W, strain pre9, hits give low values 1.03 | locus YGR229C, strain SMI1, hits give low values 1.01 | locus YGR252W, strain gcn5, hits give low values 1.06 | locus YHR013C, strain ard1, hits give low values 1.03 | locus YHR027C, strain rpn1, hits give low values 1.01 | locus YHR030C, strain SLT2, hits give low values 1.01 and 0.991 | locus YHR079C, strain IRE1 (second series), hits give low values 1.02 | locus YHR079C, strain IRE1, hits give low values 0.995 | locus YHR094C, strain hxt1, hits give low values 1.02 | locus YHR129C, strain ARP1, hits give low values 1 | locus YHR142W, strain chs7, hits give low values 1.03 | locus YHR200W, strain rpn10, hits give low values 1.03 | locus YIL066C, strain RNR3, hits give low values 1.01 | locus YIL073C, strain SPO22, hits give low values 1.08 | locus YIL125W, strain kgd1, hits give low values 1.02 | locus YIR030C, strain dcg1, hits give low values 1.03 | locus YJL092W, strain hpr5, hits give low values 1.01 | locus YJL095W, strain BCK1 (second series), hits give low values 1.01 | locus YJL095W, strain BCK1, hits give low values 1.03 and 0.999 | locus YJL115W, strain asf1, hits give low values 1.01 | locus YJL129C, strain trk1, hits give low values 1.01 | locus YJL134W, strain LCB3, hits give low values 1.01 | locus YJL154C, strain vps35, hits give low values 1.02 | locus YJL164C, strain tpk1, hits give low values 1.03 | locus YJL166W, strain qcr8, hits give low values 1.01 | locus YJL168C, strain set2, hits give low values 1.03 | locus YJL187C, strain SWE1 (second series), hits give low values 1.02 | locus YJL187C, strain SWE1, hits give low values 1.01 | locus YJR043C, strain POL32, hits give low values 1.02 | locus YJR066W, strain TOR1, hits give low values 0.943
